# SUMO Mot1 rescue: inhibitors of SUMOylation pathway: yeast Mot1-301 growth rescue; S. cerevisiae Mot1-301 growth rescue, ATP luminescence, 38.5C; percent above DMSO median, 100 means doubled; growth rescue, % at 18.8 µM; actives 1% (n = 320,000);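 active means every valid replicate shows activation above 250% relative to neutral control wells; inactive means the rest, any valid replicate at or below 250%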;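 further: OY570 slx delta 5 strain wells were the positive control but not used for scaling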
# PfHsp90 set2: reduces growth (ATP signal) of yeast expressing P. falciparum Hsp90; actives 0.32% (n = 310,000); inhibition, % at 9.4 µM; S. cerevisiae expressing PfHsp90, BacTiter-Glo ATP, 48 h; yeast lacking PDR1 and PDR3 efflux regulators;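 active means every replicate shows inhibition above about 80%, whatever the replicate mean, limit read from the data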;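 further: 0% = DMSO neutral controls and 100% = 20 µM radicicol positive controls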
# TIM10 inh: TIM10 yeast growth inhibition; S. cerevisiae TIM10 strain growth, BacTiter-Glo luminescence, 24 h; inhibition, % at 10 µM; actives 1.4% (n = 330,000); AID 463195;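 active means inhibition of 40% or more at the single tested concentration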;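 further: wild-type TIM10 isogenic control strain grown at permissive 25 °C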
# tim10-1 inh: tim10-1 yeast growth inhibition | inhibition, % at 20 µM | AID 463190 | S. cerevisiae tim10-1 ts strain growth, BacTiter-Glo, 24 h | actives 2.2% (n = 330,000);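 active means inhibition of at least 40%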;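 further: mutant grown at 25 °C; 0% = DMSO wells with yeast and 100% = wells holding no yeast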
# tim23-1 inh: inhibits growth of tim23-1 mutant yeast | inhibition, % at 20 µM | actives 1.3% (n = 330,000) | S. cerevisiae tim23-1 growth, BacTiter-Glo luminescence, 24 h;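 active means growth inhibition of the mutant yeast at or above 50%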;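 further: temperature-sensitive mutant grown at 25 °C; plate controls were DMSO-treated mutant yeast for no effect and medium wells lacking yeast for full effect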
# tim10-1 confirm: tim10-1 yeast growth inhibition, confirmed. inhibition, % at 20 µM. S. cerevisiae tim10-1 ts strain growth, BacTiter-Glo, 24 h. AID 463213. shares compounds with tim10-1 inh. actives 56% (n = 7,400);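 active means inhibition of yeast growth at or above a set limit in either of two repeat tests at 20 µM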;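 further: tim10-1 mutant grown at permissive 25 °C to find synthetic lethal compounds; 0% = DMSO yeast wells and 100% = medium wells without yeast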
# * marks the source's active call; other numbers are inactive results; x = no result given. The list is not random: actives were taken first. Their share in the collection is about 4.4%.
SMILES,SUMO Mot1 rescue,PfHsp90 set2,TIM10 inh,tim10-1 inh,tim23-1 inh,tim10-1 confirm
CCOC(=O)N1CCN(C(=O)c2ccc(CS(=O)Cc3ccc(C)cc3)o2)CC1 (centres undefined),-1,22,-6,-5,0,x
O=C(O)CCC(=O)Nc1cccc(-c2nnc(-c3ccccc3)o2)c1,112,-1,0,17,8,x
COc1ccc(-n2c(Cc3cccn3C)nnc2SCC(=O)Nc2ccc(Cl)cc2)cc1,76,29,19,42*,46,14
COCCNC(=O)Cn1cc(/C=C(\C#N)C(=O)NC2CCCC2)c2ccccc21,125,27,6,21,9,x
CCOC(=O)c1cc(-c2cccs2)nc2c1c(C)nn2-c1ccccn1,-19,-8,32,52*,41,40*
COCCCNCCCOc1ccc(Cl)cc1C(C)(C)C,2,-25,14,10,6,x
Cc1ccc(NC(=O)C(C)N2C(=O)C3C4CC(C(Br)C4Br)C3C2=O)cc1 (centres undefined),x,x,24,48*,19,32*
N#C/C(=C\c1c(N2CCC(C(N)=O)CC2)nc2ccccn2c1=O)C(=O)NC1CCCCC1,87,18,12,19,3,x
Cc1nn(C(C)(C)C)c(C)c1/C=N/OC(=O)Nc1ccc(Cl)cc1,5,8,26,42*,43,30
O=C(C1COc2ccccc2O1)N1CCN(c2ccc(F)cc2)CC1 (centres undefined),1,11,15,10,7,x
COC(=O)COc1ccc(S(=O)(=O)N2CCN(c3ccccc3F)CC2)cc1C,-7,-18,8,41*,24,31*
CCOC(=O)C1=C(N)OC2=C(C(=O)CC(C)(C)C2)C1c1ccoc1 (centres undefined),-9,15,-12,0,2,x
O=C(Nc1ccc(N2CCN(C(=O)c3cccs3)CC2)cc1)c1cccc(F)c1,9,16,32,48*,34,33*
CNC(=O)c1cc(C(=O)c2ccc(Cl)cc2)c(Br)[nH]1,-22,14,-4,4,-8,x
Cn1c(N/N=C/c2cc3ccccc3nc2Cl)nc2ccccc21,44,51,21,42*,30,33*
COC(=O)c1ccc(COc2ccccc2/C=C(\C#N)C(=O)Nc2ccc(C)cc2)cc1,3,-12,-8,1,-25,x
NC(=S)N/N=C\c1ccc(-c2cccc(Cl)c2Cl)o1,27,x,29,14,43,x
Cc1ccc(S(=O)(=O)n2nc(OC(=O)C3CCCCC3)cc2N)cc1,4,-2,30,42*,24,28
Cc1cccc(CS(=O)(=O)c2ncc(Cl)c(C(=O)NCc3ccc4c(c3)OCO4)n2)c1,26,-53,17,37,20,x
O=C(O)Cc1sc(Nc2ccccc2)nc1-c1ccc(Cl)cc1,2,-2,13,40*,25,23
NC(=O)c1ccccc1NC(=O)COc1ccc2c(c1)OCO2,4,-6,13,-23,-2,x
O=c1c2[nH]c3ccc(F)cc3c2nc2n1CCS2,2,-16,26,46*,19,40*
Cc1cc(OCC(=O)N2CCc3ccccc3C2)c2c(-c3ccccc3)cc(=O)oc2c1,-12,-20,28,46*,10,19
COC(=O)CCC(=O)N1CCCC(N2CCN(c3ccc(OC)cc3)CC2)C1 (centres undefined),-7,22,-4,1,-2,x
CCOC(=O)COc1c(/C=N\OC)cc(Cl)cc1OC,5,-1,-8,19,3,x
SMILES,SUMO Mot1 rescue,PfHsp90 set2,TIM10 inh,tim10-1 inh,tim23-1 inh,tim10-1 confirm
COc1ccc(NC(=O)C2CCCN(c3ncnc4onc(-c5ccc(F)cc5)c34)C2)cc1 (centres undefined),11,5,5,42*,32,-7
CC1CCC2C(=O)N(c3ccc(Cc4ccncc4)cc3)C(=O)C2C1 (centres undefined),-10,-1,-1,27,19,x
COc1cc(OC)cc(C(=O)NCCOC23CC4CC(CC(C4)C2)C3)c1,-12,4,4,45*,24,30
Cc1onc(-c2c(Cl)cccc2Cl)c1C(=O)NC(=S)N1CCOCC1,-12,-3,13,17,0,x
S=C(Nc1ccc(Cl)cc1)c1nc2ccccc2[nH]1,3,-11,38,49*,36,36*
O=[N+]([O-])c1ccc(Sc2cccc3cccnc23)c([N+](=O)[O-])c1,20,-9,30,56*,50,57*
O=C(CSc1nc2ccccc2s1)c1ccc(O)cc1O,26,-39,20,-12,13,x
CC1(C)Nc2ccccc2C(=O)N1c1ccccc1,330,8,1,-30,-18,x
O=[N+]([O-])c1ccc(C2CC(c3ccccc3)=Nc3ccccc3S2)cc1 (centres undefined),-5,-17,16,43*,27,21
Cc1ccc(C)c(NS(=O)(=O)c2ccc(-c3coc(C)n3)cc2)c1,-1,18,10,41*,42,24
Cc1ccc(-c2cc(C(=O)Nc3ccncc3)c3ccccc3n2)cc1,13,7,1,21,-2,x
CCN(C(=O)Cn1nc(C)n2c(cc3cc(C)ccc32)c1=O)c1ccccc1,11,1,21,38,36,x
Cc1ccc(S(=O)(=O)N(C)C)cc1NC(=O)COC(=O)CCC1CCCCC1,2,-24,5,25,26,x
Cc1nn(-c2ccccc2)c(Cl)c1/C=N/NS(=O)(=O)c1ccc(Br)cc1,35,-12,-2,42*,45,30
Cc1ccccc1NC(=S)N1CCN(c2ccccc2)CC1,12,-3,-4,-14,-5,x
O=C(CNC(=O)c1cccs1)OCC(=O)c1ccccc1,-4,-12,12,9,7,x
COc1ccc2sc(-c3ccc(S(C)(=O)=O)cc3)c(C#CCO)c2c1,-2,-11,15,43*,47,41*
CC(C)OC(=O)CSc1nnc(-c2cnccn2)n1-c1ccc(Cl)cc1,-9,x,11,41*,25,21
CC1=Nc2ccccc2/C1=C\c1nc(-c2ccc(F)cc2)oc1O,11,-25,39,53*,24,29
Cc1ccc(C)c(N2CCN(S(=O)(=O)c3ccc4c(c3)NC(=O)CS4)CC2)c1,3,21,12,46*,39,10
COc1ccccc1C1=CC(=O)CC(C)(C)C1=O,14,-3,6,13,19,x
C=CCC1Cc2c(cccc2[N+](=O)[O-])C(CC=C)N1 (centres undefined),106,-1,18,49*,33,22
Cc1cccc(/C=N/NC(=O)c2cc(Br)ccc2OCc2ccccc2)n1,12,-71,-10,20,20,x
